# Screening results deposited in PubChem by several laboratories.
# Hits are enriched below; roughly 1.9% of the tested compounds scored in any of these assays.
# dFosB act-1 – mouse delta FosB homodimer activation | P13346 | purified delta FosB, TAMRA-CDK5 oligo fluorescence polarization; percent of positive-control signal above neutral wells | activation, % at 25 µM | hit rate 0.99% among 340,000 | AID 493131;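 active = mean activation above about 17%, with every replicate also reaching it, limit read from the data, passing the limit was not always enough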
# 14-3-3 Bad PPI – disrupts binding of bovine 14-3-3 zeta to phospho-Bad peptide; inhibition, % at 21.7 µM; hit rate 0.71% among 220,000; AID 781; TR-FRET 14-3-3zeta/Dy647-pBad peptide displacement, 1 h; P63103;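 active = inhibition above about 70%, limit read from the data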
# Target sequence (P63103 whole entry, looked up): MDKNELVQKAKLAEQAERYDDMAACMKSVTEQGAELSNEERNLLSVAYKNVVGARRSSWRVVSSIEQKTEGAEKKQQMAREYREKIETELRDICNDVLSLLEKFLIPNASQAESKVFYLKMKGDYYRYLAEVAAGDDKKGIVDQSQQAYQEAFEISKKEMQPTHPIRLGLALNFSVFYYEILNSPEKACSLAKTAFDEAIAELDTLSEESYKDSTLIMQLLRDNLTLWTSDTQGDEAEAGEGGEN
# Efa HMGR inh – inhibitors of class II HMG-CoA reductase from Enterococcus faecalis; purified E. faecalis HMGR, NADPH absorbance 340 nm kinetic; inhibition, % at 10 µM; hit rate 0.41% among 190,000; AID 1066;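 active = inhibition above a set limit, the median over all tested compounds plus 3 SD, cut at about 9.5% in these data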;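 note: enzyme runs in reverse so mevalonate oxidation gives rising NADPH absorbance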
# NCF1 inh – blocks human p47phox regulatory protein of NADPH oxidases. hit rate 0.53% among 220,000. inhibition, % at 24.7 µM. P14598. AID 1274. p47phox/p22phox peptide binding, fluorescence polarization, 2 h;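 active = inhibition above about 30%, limit read from the data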
# Target sequence (P14598 whole entry, looked up): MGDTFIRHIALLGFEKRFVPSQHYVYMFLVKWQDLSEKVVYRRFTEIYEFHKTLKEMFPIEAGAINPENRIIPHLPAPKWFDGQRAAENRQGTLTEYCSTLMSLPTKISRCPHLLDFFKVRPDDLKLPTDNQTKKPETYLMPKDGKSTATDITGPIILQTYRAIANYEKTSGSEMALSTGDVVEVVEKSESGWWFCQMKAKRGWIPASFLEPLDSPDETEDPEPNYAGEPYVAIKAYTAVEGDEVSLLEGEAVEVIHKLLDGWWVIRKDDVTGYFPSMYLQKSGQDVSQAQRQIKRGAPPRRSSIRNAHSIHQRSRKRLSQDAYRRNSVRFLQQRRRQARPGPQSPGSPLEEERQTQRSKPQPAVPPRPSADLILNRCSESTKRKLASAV
# dFosB act-2 – delta FosB (mouse) homodimer activation. shares compounds with dFosB act-1. purified delta FosB, TAMRA-CDK5 oligo fluorescence polarization; normalised: neutral wells 0, positive control 100. activation, % at 24.9 µM. 2,400 tested, under 10 active;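 active = highest replicate activation at or above 34% and every replicate reaching that threshold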;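 note: higher polarization means more probe DNA bound by delta FosB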
# Hits are given with their value; – = inactive; · = not tested or not shown.
SMILES,dFosB act-1,14-3-3 Bad PPI,Efa HMGR inh,NCF1 inh,dFosB act-2
CNC(C)C#Cc1ccc2oc3cccc(OC)c3c(=O)c2c1 (stereo not drawn),–,·,·,·,·
Cc1cc(C)nc(/N=C(\N)Nc2cccc([N+](=O)[O-])c2)n1,–,–,–,–,·
CCOC(=O)c1c(NC(=O)COC(=O)Cn2c(C)nc3ccccc32)sc2c1CCCC2,38.7,87.9,–,–,–
CC(=O)Nc1ccc2nc(NC(=O)COc3ccc(C)cc3)sc2c1,19.3,–,–,–,–
N=c1ccn2c(n1)OC1C(O)C(CO)OC12 (stereo not drawn),–,–,·,–,·
COc1cccc(/C=C2/Sc3ccc(C(=O)NCCCN4CCCC4)cc3NC2=O)c1,37,·,·,·,–
COc1ccc(N(C(=O)c2ccco2)C(C(=O)NC2CCCC2)c2ccc(C)cc2)c(OC)c1 (stereo not drawn),–,·,·,·,·
Cc1ccc(NC(=O)Cn2nnc(-c3ccc4c(c3)OCO4)n2)cc1F,22.7,·,·,·,–
Cc1ccc(C(=O)CN(C(=O)c2ccc(Cl)c(Cl)c2)N2C(=O)C3CCCCC3C2=O)cc1 (stereo not drawn),–,–,–,–,·
CCN1CCN(c2cc(N3CCc4ccccc4C3)c(F)cc2[N+](=O)[O-])CC1,19,–,–,–,–
CCCCCc1cc(=O)oc2c(C(CCN3CCCC(C)C3)c3cc(OC)c(OC)c(OC)c3)c(OC)cc(OC)c12 (stereo not drawn),19,–,·,–,–
C#CCOCCOCCOCCNc1nc(N2CCN(C(=O)[C@H](CCCN=C(N)N)n3cc(C(N)[C@H](C)CC)nn3)CC2)nc(N2CCN(C(=O)[C@H](CCCN=C(N)N)n3cc(C(N)[C@@H](C)CC)nn3)CC2)n1 (stereo partly drawn),22,·,·,·,–
Cc1ccccc1NC(=O)CSc1nnc(NC(=O)c2ccco2)s1,39,·,·,·,–
CCCCn1c(N)c(N(CCC(C)C)C(=O)C2CC(=O)N(c3cccc(SC)c3)C2)c(=O)[nH]c1=O (stereo not drawn),39.7,·,·,·,–
COc1cc(COCC(O)CN2CCN(CCN3C(=O)c4cccc5cccc(c45)C3=O)CC2)cc(OC)c1OC (stereo not drawn),37.1,–,–,–,–
O=C(N/N=C/c1ccncc1)c1sc2ccccc2c1Cl,–,·,·,·,·
CN(CCOc1ccccc1)CC(O)COc1ccccc1 (stereo not drawn),–,·,·,·,·
CCOC(=O)Nc1ccc(S(=O)(=O)Nc2nccc(C)n2)cc1,–,–,–,–,·
COc1ccc(C(=O)Nc2c(N)nc(SCC(=O)Nc3ccc(NC(C)=O)cc3)[nH]c2=O)cc1,–,·,·,·,·
CCOC(=O)c1cnc2c(cnn2C)c1NCc1ccc(OC)cc1,29,–,–,–,–
COc1cc(C(=O)Nc2nnc(-c3sccc3C)s2)cc(OC)c1OC,16.9,–,–,–,–
Cn1cnnc1Sc1ccc(C(=O)OCC(=O)Nc2ccccc2)cc1[N+](=O)[O-],–,–,–,–,·
Nc1nonc1-n1nnc(C(=O)N/N=C/c2c(Cl)cccc2Cl)c1CSC1=NCCS1,26.6,–,·,–,–
CCOc1ccc(NC(=O)NCCCn2c(C)nc3cc(C)c(C)cc32)cc1,–,–,–,–,·
COCCNC(=O)C(=O)NCC1OCCN1S(=O)(=O)c1ccc(C)cc1 (stereo not drawn),–,·,·,·,·
SMILES,dFosB act-1,14-3-3 Bad PPI,Efa HMGR inh,NCF1 inh,dFosB act-2
O=C1C(c2ccccc2)SC(=Nc2ccccc2)N1S(=O)(=O)c1ccccc1 (stereo not drawn),20.9,–,–,–,–
CC1CCN(S(=O)(=O)c2ccc(NC(=O)Cn3nnc(-c4ccccc4F)n3)cc2)CC1,78,–,–,–,–
COc1ccc(/C=C/C(=O)NCc2cnn(C)c2C)cc1COc1ccc(Br)cc1,–,–,–,–,·
COc1cc2[nH]c(=O)n(Cc3ccc(C(=O)N4CCC(N5CCCCC5)CC4)cc3)c(=O)c2cc1OC,34,·,·,·,–
Cc1ccc(C(C)C)c(OCC(=O)NNC(=O)Cn2[nH]c(=O)c3ccccc3c2=O)c1,34.6,·,·,·,–
O=C(Nc1cccc(-c2nc3ccccc3s2)c1)c1cc(-n2cnnc2)ccc1Cl,–,–,–,–,·
Cc1oc2cc(O)ccc2c(=O)c1Oc1ccc(F)cc1,18.7,·,·,·,–
COc1ccc(-c2csc(NC(=O)C3=COCCO3)n2)c(OC)c1,–,·,·,·,·
CCCc1cc(=O)n2[nH]c(-c3ccc(C)cc3)cc2n1,–,–,–,–,·
COCCn1c(=NC(=O)c2cccs2)sc2cc(NC(C)=O)ccc21,–,–,–,–,·
COC(=O)c1ccc(/C=C2\Oc3ccccc3NC2=O)cc1,33,·,·,·,–
S=c1[nH]nc(C2CCCCC2)n1/N=C/c1ccc(Br)cc1,–,·,·,·,·
Cc1nn(Cc2ccc(F)cc2)c2sc(C(=O)Nc3nccs3)cc12,49.0,–,–,–,–
O=C(Nc1ccc2oc(-c3ccccc3)nc2c1)c1ccc2c(c1)OCCO2,41.6,–,–,–,–
CCN(CC)c1ccc(/C=N/N2C(=O)c3ccccc3C2=O)c(O)c1,–,–,–,–,·
COc1cccc(-c2nnn(CC(C)=O)n2)c1,–,–,–,–,·
COc1cc(/C=C2/NC(=O)N(CC(=O)Nc3cccc(C)c3)C2=O)ccc1OCC(N)=O,–,–,–,–,·
COCCNc1c2c(nc3ccccc13)CCC2,–,·,·,·,·
CCC(C)NC(=O)c1ccc2nc(-c3ccc(OC)c(OC)c3)c(-c3ccc(OC)c(OC)c3)nc2c1 (stereo not drawn),–,·,·,·,·
C=CCn1c(SCC(=O)Nc2ccccc2OC)nc2c([nH]c3ccccc32)c1=O,44,·,·,·,–
CC(C)N1CCc2c(sc(NC(=O)Cc3ccccc3)c2C(N)=O)C1,–,·,·,·,·
CC(=O)Nc1ccc(S(=O)(=O)N2CCC(C(=O)NCCc3ccc(Cl)cc3)CC2)cc1,–,·,·,·,·
CCOc1ccccc1C(=O)NCC(=O)OCC(=O)c1ccc2c(c1)OCCO2,17.9,–,–,–,–
Cc1ccc(N=c2c([N+](=O)[O-])nn(-c3ccc(Cl)cc3)n2O)cc1C,–,–,–,–,·
O=C(CN1C(=O)S/C(=C\c2ccccn2)C1=O)Nc1ccccc1,61,·,·,·,–
SMILES,dFosB act-1,14-3-3 Bad PPI,Efa HMGR inh,NCF1 inh,dFosB act-2
CC1(C)Cc2c(c(=S)nc(-c3ccccc3)n2Cc2cccnc2)CO1,–,–,·,–,·
COc1ccc(/C=N\NC(=O)c2cc(OCC(F)(F)F)ccc2OCC(F)(F)F)cc1,18,–,–,–,–
Cc1cc(C)n(CC(=O)NNC(=O)CCCOc2ccc(Cl)cc2C)n1,34,·,·,·,–
Cc1c(Cl)cccc1NC(=O)Cn1nnc(C(=O)NCc2cccs2)c1N,39,–,–,–,–
CCOC(=O)c1c(NC(=O)CSc2n[nH]c(-c3ccco3)n2)sc(C)c1C,–,–,–,–,·
O=C(NC(=S)Nc1nc(-c2cccc([N+](=O)[O-])c2)cs1)c1ccccc1Cl,88,–,–,–,–
Cc1sc2nc(SCC(=O)O)[nH]c(=O)c2c1C,–,–,–,–,·
O=C(CN1C(=O)S/C(=C\C=C\c2ccccc2)C1=O)Nc1ccc(O)cc1,61,–,–,–,–
COc1ccccc1NC(=O)c1sc2ncn(CC(=O)Nc3ccccc3)c(=O)c2c1C,49,·,·,·,–
O=C(N/N=C\c1cccc(Cl)c1)c1ccc(Cn2cc(Br)c([N+](=O)[O-])n2)o1,33.4,–,–,–,–
CCC(C)NC(=O)CSc1n[nH]c(=O)n1CCc1ccccc1 (stereo not drawn),–,·,·,·,·
O=C(COC(=O)CNS(=O)(=O)/C=C/c1ccccc1)Nc1cccc2ccccc12,26.8,–,–,–,–
CC(=O)Nc1sc(C)c(C)c1C(=O)OCC(=O)NCc1ccc(Cl)cc1,90,·,·,·,–
CCc1cccc(OCC2Cn3c(nc4c3c(=O)[nH]c(=O)n4C)O2)c1 (stereo not drawn),19.6,·,·,·,–
Fc1cccc(NCCc2c[nH]c3ccccc23)n1,–,·,·,·,·
